Drawing on PubChem BioAssay (NCI), this text covers growth inhibition for nine molecules.

Each structure is given as a SMILES string. This is part of a sample that, as a whole, favours compounds with a hit. Of some 79,000 tested, about 15% had one in any assay. Unmarked numbers belong to inactive results. Calls of active or inactive are those of the source. No stated cut-off is given here; in the data, active means growth inhibition above about 70%; inactive means the rest.

The nature of assay [1]: NCI Yeast Anticancer Drug Screen. Data for the rad50 strain (AID 155).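 Further: 0% = growth of vehicle-only cultures of the same strain.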 Particulars: S. cerevisiae rad50 strain growth inhibition, hits give high values. The method, boiled down: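 Growth of the mutant yeast was measured after compound exposure and referenced to vehicle-treated cultures.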
A short description of assay [2]: NCI Yeast Anticancer Drug Screen. Data for the mec2-1 strain (AID 157). Particulars: S. cerevisiae mec2-1 strain, hits give high values. The method, boiled down:
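Growth inhibition is read against vehicle-treated controls after compound exposure of the mec2-1 yeast strain, which is defective in DNA damage repair or cell cycle control.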

Assay [3] is described as follows: NCI Yeast Anticancer Drug Screen. Data for the sgs1 mgt1 strain (AID 161).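 Further: 0% = growth of cultures given vehicle only.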 Particulars: S. cerevisiae sgs1 mgt1 strain, hits give high values. The method, boiled down:
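Compounds are added to genetically altered yeast, and growth is compared with cultures given vehicle alone to give percent inhibition.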

Assay [4] can be described thus: NCI Yeast Anticancer Drug Screen. Data for the cln2 rad14 strain (AID 165).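 Further: 0% = growth equal to vehicle treated cultures.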 Particulars: S. cerevisiae cln2 rad14 strain, hits give high values. The method, boiled down:
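Growth inhibition, relative to vehicle-treated controls, is the read-out. The test organism is a yeast strain with defined genetic alterations, cln2 rad14.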

Assay [5] is described as follows: NCI Yeast Anticancer Drug Screen. Data for the bub3 strain (AID 167). Particulars: S. cerevisiae bub3 mutant strain, hits give high values. The method, boiled down:
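Whole-cell yeast assay. The mutant strain was incubated with compounds, and growth inhibition was determined by comparison with vehicle-treated cells.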

A short description of assay [6]: NCI Yeast Anticancer Drug Screen. Data for the mlh1 rad18 strain (AID 175). Particulars: S. cerevisiae mlh1 rad18 strain growth inhibition, hits give high values. The method, boiled down: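 Cells of a genetically altered yeast strain, deficient in DNA damage repair, were treated with compound. Their growth was then compared with that of vehicle-treated cultures to give inhibition.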

Setting [7] is: at 5.0 µM (retest, dose inferred, filed as 0.5).
Setting [8] is: at 50.0 µM (retest, dose inferred, filed as 5.0).

With `CCOC(=O)Nc1cc2c(cn1)[nH]c1ccccc12`, the growth inhibition in assay [1] (setting [7]) is -3%; in assay [1] (setting [8]) it was 46%; in assay [1] (at 50.0 µM) it was -0.8%; in assay [2] (setting [7]) it was 7%; in assay [2] (setting [8]) it was 72% (active); in assay [2] (at 50.0 µM) it was -12.2%. Also, the growth inhibition in assay [3] (setting [7]) was -1%; in assay [3] (setting [8]), 52%; in assay [3] (at 50.0 µM), 8.35%; in assay [4] (setting [7]), 1%; in assay [4] (setting [8]), 25%; in assay [4] (at 50.0 µM), -0.4%. Also, the growth inhibition in assay [5] (setting [7]) is 2%; in assay [5] (setting [8]), 38%; in assay [5] (at 50.0 µM), 3.25%; in assay [6] (setting [7]), 5%; in assay [6] (setting [8]) it was 86% (active); in assay [6] (at 50.0 µM), 5.3%.

As to `O=C(O)C1(Cc2ccc3c(c2)CCC3)Cc2ccccc2C1`, the growth inhibition was 18% in assay [1] (setting [7]); 18% in assay [1] (setting [8]); 90.3% (active) in assay [1] (at 50.0 µM); -7% in assay [2] (setting [7]); -7% in assay [2] (setting [8]); 91.9% (active) in assay [2] (at 50.0 µM). The growth inhibition in assay [3] (setting [7]) is 15%; in assay [3] (setting [8]) it was 15%; in assay [3] (at 50.0 µM) it was 88.5% (active); in assay [4] (setting [7]) it was 5%; in assay [4] (setting [8]), 5%; in assay [4] (at 50.0 µM), 89% (active). The growth inhibition was -6% in assay [5] (setting [7]); -6% in assay [5] (setting [8]); 90% (active) in assay [5] (at 50.0 µM); 3% in assay [6] (setting [7]); 3% in assay [6] (setting [8]); 86.8% (active) in assay [6] (at 50.0 µM).

Regarding `Oc1ccc(N=Nc2cc(Cl)ccc2Cl)cc1`, the growth inhibition was 92% (active) in assay [1] (setting [7]); 95% (active) in assay [1] (setting [8]); 98.5% (active) in assay [1] (at 50.0 µM); 94% (active) in assay [2] (setting [7]); 96% (active) in assay [2] (setting [8]); 98.2% (active) in assay [2] (at 50.0 µM). Besides, the growth inhibition is 95% (active) in assay [3] (setting [7]); 95% (active) in assay [3] (setting [8]); 98.5% (active) in assay [3] (at 50.0 µM); 94% (active) in assay [4] (setting [7]); 94% (active) in assay [4] (setting [8]); 82.5% (active) in assay [4] (at 50.0 µM). In addition, the growth inhibition in assay [5] (setting [7]) is 93% (active); in assay [5] (setting [8]), 95% (active); in assay [5] (at 50.0 µM), 98% (active); in assay [6] (setting [7]) it was 94% (active); in assay [6] (setting [8]), 96% (active); in assay [6] (at 50.0 µM), 97.7% (active).

Take `NC(=O)c1ccc[n+](CC(=O)Nc2ccc(Cl)cc2)c1`: the growth inhibition in assay [1] (setting [7]) was 2%; in assay [1] (setting [8]), -3%; in assay [1] (at 50.0 µM) it was 5.6%; in assay [2] (setting [7]), -9%; in assay [2] (setting [8]) it was -4%; in assay [2] (at 50.0 µM), -1.35%. Besides, the growth inhibition in assay [3] (setting [7]) is -5%; in assay [3] (setting [8]) it was -28%; in assay [3] (at 50.0 µM), -7.2%; in assay [4] (setting [7]), -1%; in assay [4] (setting [8]) it was -6%; in assay [4] (at 50.0 µM), -57.3%. Besides, the growth inhibition in assay [5] (setting [7]) was 0%; in assay [5] (setting [8]), -11%; in assay [5] (at 50.0 µM) it was 31%; in assay [6] (setting [7]), 11%; in assay [6] (setting [8]), 4%; in assay [6] (at 50.0 µM), -13.9%.

Consider `COc1ccc(C(=O)c2ccc([N+](=O)[O-])cc2)cc1`, for which the growth inhibition in assay [1] (setting [7]) is -1%; in assay [1] (setting [8]), -19%; in assay [1] (at 50.0 µM), -4.55%; in assay [2] (setting [7]) it was 7%; in assay [2] (setting [8]) it was -9%; in assay [2] (at 50.0 µM), -12.2%. The growth inhibition in assay [3] (setting [7]) is 3%; in assay [3] (setting [8]), 0%; in assay [3] (at 50.0 µM), -3.8%; in assay [4] (setting [7]), -15%; in assay [4] (setting [8]), -47%; in assay [4] (at 50.0 µM), 53.4%. Further, the growth inhibition is 9% in assay [5] (setting [7]); -17% in assay [5] (setting [8]); 17.5% in assay [5] (at 50.0 µM); 13% in assay [6] (setting [7]); 0% in assay [6] (setting [8]); -21.6% in assay [6] (at 50.0 µM).

With `CC(=O)Nc1cccc2c1ccc1ccc3ccccc3c12`, the growth inhibition in assay [1] (setting [7]) is 13%; in assay [1] (setting [8]), 21%; in assay [1] (at 50.0 µM), 77.3% (active); in assay [2] (setting [7]), -1%; in assay [2] (setting [8]) it was 9%; in assay [2] (at 50.0 µM) it was 61.2%. The growth inhibition was 4% in assay [3] (setting [7]); 20% in assay [3] (setting [8]); 71.2% (active) in assay [3] (at 50.0 µM); -12% in assay [4] (setting [7]); -11% in assay [4] (setting [8]); -3.25% in assay [4] (at 50.0 µM). The growth inhibition in assay [5] (setting [7]) is 3%; in assay [5] (setting [8]) it was -1%; in assay [5] (at 50.0 µM), 5.75%; in assay [6] (setting [7]) it was 32%; in assay [6] (setting [8]) it was 52%; in assay [6] (at 50.0 µM), 71% (active).

In the case of `COc1cc(-c2oc(C=Nc3ccccc3)c([N+](=O)[O-])c2-c2ccc(O)c(OC)c2)ccc1O`, the growth inhibition was 22% in assay [1] (setting [7]); 32% in assay [1] (setting [8]); 34.1% in assay [1] (at 50.0 µM); 19% in assay [2] (setting [7]); 38% in assay [2] (setting [8]); -7.5% in assay [2] (at 50.0 µM). Besides, the growth inhibition in assay [3] (setting [7]) is -14%; in assay [3] (setting [8]), 74% (active); in assay [3] (at 50.0 µM), 31.4%; in assay [4] (setting [7]), 7%; in assay [4] (setting [8]) it was 74% (active); in assay [4] (at 50.0 µM), -18.1%. Also, the growth inhibition in assay [5] (setting [7]) is 5%; in assay [5] (setting [8]), 91% (active); in assay [5] (at 50.0 µM), -16.8%; in assay [6] (setting [7]), 25%; in assay [6] (setting [8]) it was 61%; in assay [6] (at 50.0 µM), 1.65%.

As for `Cc1ccc(O)c(C(c2cc(C)ccc2O)c2cc([N+](=O)[O-])ccc2O)c1`, the growth inhibition is 23% in assay [1] (setting [7]); 97% (active) in assay [1] (setting [8]); 90.9% (active) in assay [1] (at 50.0 µM); 7% in assay [2] (setting [7]); 99% (active) in assay [2] (setting [8]); 93.1% (active) in assay [2] (at 50.0 µM). In addition, the growth inhibition in assay [3] (setting [7]) is 17%; in assay [3] (setting [8]), 99% (active); in assay [3] (at 50.0 µM), 40.5%; in assay [4] (setting [7]) it was 17%; in assay [4] (setting [8]), 99% (active); in assay [4] (at 50.0 µM), 90.8% (active). Moreover, the growth inhibition in assay [5] (setting [7]) is 5%; in assay [5] (setting [8]) it was 99% (active); in assay [5] (at 50.0 µM), 91.8% (active); in assay [6] (setting [7]), 24%; in assay [6] (setting [8]), 97% (active); in assay [6] (at 50.0 µM) it was 91.3% (active).

On to `CCN(CC)c1c(C(=O)/C=C/c2ccc(F)cc2)c(-c2ccccc2)nn(C)c1=O`, for which the growth inhibition in assay [1] (setting [7]) was 29%; in assay [1] (setting [8]), 29%; in assay [1] (at 50.0 µM), 87.9% (active); in assay [2] (setting [7]), 2%; in assay [2] (setting [8]), 2%; in assay [2] (at 50.0 µM), 90.6% (active). Moreover, the growth inhibition was 12% in assay [3] (setting [7]); 12% in assay [3] (setting [8]); 70.5% (active) in assay [3] (at 50.0 µM); 16% in assay [4] (setting [7]); 16% in assay [4] (setting [8]); 90.3% (active) in assay [4] (at 50.0 µM). For the same molecule, the growth inhibition in assay [5] (setting [7]) was -3%; in assay [5] (setting [8]), -3%; in assay [5] (at 50.0 µM), 90.3% (active); in assay [6] (setting [7]), 1%; in assay [6] (setting [8]), 1%; in assay [6] (at 50.0 µM) it was 86.2% (active).
